Screens as filed in PubChem.
UBC9 SUMO inh – SUMOylation inhibition; actives 0.36% (n = 290,000); HTRF SUMOylation assay, SAE1/SAE2 + UBC9, in vitro; AID 2006; inhibition, % at 35 µM; P63279; in the data active = inhibition above about 50%, passing the limit was not always enough; inconclusive = no clear call, values can overlap the other calls
PABP polyA inh – PABP-poly(A) binding inhibition. inhibition, % at 35 µM. P11940. PABP-poly(A) RNA binding, fluorescence polarization. AID 2014. actives 1% (n = 290,000);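 note: calls also rest on retests at 20 µM and on dose response follow-up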
Target sequence (P11940 whole entry, looked up): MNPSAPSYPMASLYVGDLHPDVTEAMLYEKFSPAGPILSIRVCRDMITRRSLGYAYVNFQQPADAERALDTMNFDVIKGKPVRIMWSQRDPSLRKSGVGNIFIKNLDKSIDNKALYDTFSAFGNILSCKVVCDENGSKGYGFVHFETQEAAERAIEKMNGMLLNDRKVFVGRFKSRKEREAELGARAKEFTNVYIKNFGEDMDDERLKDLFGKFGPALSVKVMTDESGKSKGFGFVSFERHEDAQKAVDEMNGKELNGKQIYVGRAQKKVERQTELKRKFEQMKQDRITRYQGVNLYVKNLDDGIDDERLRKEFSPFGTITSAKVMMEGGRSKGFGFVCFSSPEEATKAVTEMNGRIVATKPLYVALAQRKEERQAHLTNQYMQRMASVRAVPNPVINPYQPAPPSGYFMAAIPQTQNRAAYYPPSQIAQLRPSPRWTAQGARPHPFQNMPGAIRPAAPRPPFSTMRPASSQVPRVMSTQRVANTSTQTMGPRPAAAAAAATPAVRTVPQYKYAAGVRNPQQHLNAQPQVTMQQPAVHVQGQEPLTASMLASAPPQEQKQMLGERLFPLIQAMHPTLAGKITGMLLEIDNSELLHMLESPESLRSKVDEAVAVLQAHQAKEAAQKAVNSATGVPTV
ALR inh – human ALR oxidase inhibition via reduced H2O2. P55789. purified ALR, DTT oxidation, H2O2 HRP-luminol luminescence. inhibition, % (test concentration not listed). actives 3.8% (n = 290,000);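 active = mean replicate inhibition above about 79%, with every replicate also reaching it, limit read from the data; inconclusive = only one of the two criteria met; inactive = mean below limit and not every replicate reaching it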
MLLE-PAM2 inh – blocks PAM2 peptide binding to the PABP1 MLLE domain | P11940 | GST-MLLE / FITC-PAM2 fluorescence polarization | inhibition, % at 20 µM | actives 0.36% (n = 360,000) | AID 588489; in the data active = inhibition above about 35%, passing the limit was not always enough;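 note: plate controls were DMSO wells with GST-MLLE for no effect and wells lacking GST-MLLE protein for full effect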
eIF4H inh – inhibitors of RNA binding by human eIF4H; Q15056; eIF4H fluorescence polarization binding assay; actives 0.94% (n = 290,000); AID 2012; inhibition, % at 35 µM;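 note: calls also rest on retests at 20 µM and on dose response follow-up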
Efflux pump inh – antifungal efflux pump inhibition, Nile Red retention; S. cerevisiae Candida pump triplex; inhibition, % at 10 µM; actives 0.44% (n = 330,000);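 active = plate passing quality check with inhibition over a set limit, or well fluorescence over plate mean plus 4 SD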;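 note: Nile Red retained in pooled yeast measured as flow cytometry median fluorescence; 0% = buffer negative control and 100% = Enniatin B positive control; higher means more Nile Red kept so more efflux inhibition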
Numbers without * were called inactive. Compounds with a hit are over-represented: about 4.7% of the library has one in this group of screens. Unless noted, the rule behind the calls is not given here.

How did CCN1CCN(Cc2oc(CO)cc(=O)c2O)CC1 do in these assays?
UBC9 SUMO inh: 22.3; PABP polyA inh: 2.9; ALR inh: -4.2; MLLE-PAM2 inh: -2.7; eIF4H inh: 5.1; Efflux pump inh: 0.0

How did CCOC(=O)Nc1cc2c(cc1[N+](=O)[O-])-c1ccccc1C2=O do in these assays?
MLLE-PAM2 inh: -34.7

How did Fc1cccc(-n2c(-c3cccs3)nc3nc4ccccc4nc32)c1 do in these assays?
UBC9 SUMO inh: 54.9*; PABP polyA inh: -0.3; ALR inh: 9.4; eIF4H inh: 8.9; Efflux pump inh: 0.1

Results for C(=N\Nc1ccccn1)/c1ccc(N2CCOCC2)cc1 ?
UBC9 SUMO inh: 18.5; PABP polyA inh: -22.0; ALR inh: 98.9*; MLLE-PAM2 inh: -38.7; eIF4H inh: 3.4; Efflux pump inh: -0.2

How did CC[n+]1ccc2cc(OC)c(OC)cc2c1Cc1ccc(OC)c(OC)c1 do in these assays?
UBC9 SUMO inh: 3.2; PABP polyA inh: 57.0*; ALR inh: -13.9; MLLE-PAM2 inh: -13.4; eIF4H inh: 6.4; Efflux pump inh: 0.2

Results for COc1ccc(N2CCN(C3CC(=O)N(Cc4ccccc4)C3=O)CC2)cc1 (stereo unspecified) ?
UBC9 SUMO inh: 8.1; PABP polyA inh: inconclusive; ALR inh: 91.9*; MLLE-PAM2 inh: -3.0; eIF4H inh: 3.0; Efflux pump inh: -0.2

How did CCC(C)(C)C1CCc2c(sc(NC(=O)c3ccccc3C(=O)O)c2C#N)C1 (stereo unspecified) do in these assays?
PABP polyA inh: 7.2; ALR inh: 62.9; MLLE-PAM2 inh: -14.7; eIF4H inh: 9.2; Efflux pump inh: 0.0

What do the screens show for `CN(C)c1cc2c3ccccc3n(C)c2cc1N`?
MLLE-PAM2 inh: 64.5*

What do the screens show for `Cc1cc(C)c(NC(=O)COC(=O)CCc2ccc(S(=O)(=O)N3CCCCC3)cc2)c(C)c1`?
UBC9 SUMO inh: 4.9; PABP polyA inh: 0.1; ALR inh: -13.8; MLLE-PAM2 inh: -1.5; eIF4H inh: -5.3; Efflux pump inh: 0.2

How did CCc1ccc2c(c1)C(NC(C)=O)C(=O)N2CCN1CCOCC1 (stereo unspecified) do in these assays?
UBC9 SUMO inh: 60.5*; PABP polyA inh: -2.8; MLLE-PAM2 inh: -4.8; eIF4H inh: -12.1; Efflux pump inh: 0.1

Results for CC(=O)Nc1ccnc(-c2cccnc2)n1 ?
UBC9 SUMO inh: -5.2; PABP polyA inh: -1.1; ALR inh: -5.5; MLLE-PAM2 inh: -9.0; eIF4H inh: -10.1; Efflux pump inh: 0.5

What do the screens show for `NC(=S)N=Nc1c(O)n(CCCl)c2ccc(Br)cc12`?
UBC9 SUMO inh: 2.2; PABP polyA inh: 10.1; ALR inh: -4.6; MLLE-PAM2 inh: 31.8; eIF4H inh: 10.1; Efflux pump inh: 0.1

How did Cc1cccc(-c2n[nH]c(=S)n2/N=C/C=C/c2ccco2)c1 do in these assays?
PABP polyA inh: 56.8*; ALR inh: 97.2*; MLLE-PAM2 inh: -4.4; eIF4H inh: 85.0*; Efflux pump inh: 0.1

Results for O=C(O)C(c1ccccc1)C(O)C1CCCC1 (stereo unspecified) ?
MLLE-PAM2 inh: 8.3

Results for CC(C)(C)OC(=O)C[C@@H]1C/C=C\C[C@H](CC(=O)N(CCO)Cc2ccccc2)C(=O)NCCOC1=O ?
MLLE-PAM2 inh: 8.5; Efflux pump inh: 0.1

How did Cc1ccccc1NC(=S)Nc1cccc2cnccc12 do in these assays?
UBC9 SUMO inh: 97.2*; PABP polyA inh: 9.8; MLLE-PAM2 inh: 36.1; eIF4H inh: 21.9; Efflux pump inh: 0.0

How did COc1ccc(S(=O)(=O)N2CCOCC2)cc1NC(=O)c1cc2c(s1)CCCC2 do in these assays?
UBC9 SUMO inh: -17.8; PABP polyA inh: 19.7; ALR inh: -2.9; MLLE-PAM2 inh: 2.6; eIF4H inh: -5.9; Efflux pump inh: 0.0

What do the screens show for `O=C(Nc1cccc(Oc2ccc(C(=O)O)c(C(=O)O)c2)c1)c1ccc(-c2ccccc2)cc1`?
UBC9 SUMO inh: 20.8; PABP polyA inh: 13.2; MLLE-PAM2 inh: 3.3; eIF4H inh: 66.1*; Efflux pump inh: 0.0

How did O=C(CN1C(=O)C2CC=CCC2C1=O)Nc1nc2ccc(F)cc2s1 (stereo unspecified) do in these assays?
UBC9 SUMO inh: 16.8; PABP polyA inh: 5.6; ALR inh: 98.3*; MLLE-PAM2 inh: 7.9; eIF4H inh: -13.9; Efflux pump inh: -0.1

Results for COc1ccc(Cn2nnc3c(=O)[nH]c(C(=O)NCCc4ccc(F)cc4)nc32)cc1OC ?
UBC9 SUMO inh: 19.2; PABP polyA inh: 8.9; ALR inh: 93.7*; MLLE-PAM2 inh: -7.4; eIF4H inh: 1.4; Efflux pump inh: 0.1

Results for COc1cc(NC(=O)Cn2cnc(C(=O)Nc3ccc(C)c(C)c3)n2)cc(OC)c1OC ?
MLLE-PAM2 inh: -28.7; Efflux pump inh: -0.2

How did COC(=O)c1sc(N2C(=O)C(=O)/C(=C(/O)c3ccc(C)cc3)C2c2ccco2)nc1C (stereo unspecified) do in these assays?
UBC9 SUMO inh: 6.5; PABP polyA inh: 16.9; ALR inh: 92.1*; eIF4H inh: 10.3; Efflux pump inh: 0.0

Results for O=C1CCCN1CCCNc1ncnc2c1[nH]c1ccc(Cl)cc12 ?
UBC9 SUMO inh: 4.5; PABP polyA inh: -3.7; ALR inh: 97.9*; MLLE-PAM2 inh: -7.5; eIF4H inh: 7.7; Efflux pump inh: -0.1

Results for COc1ccc(/C=C/C(=O)OCC(=O)Nc2cc(S(=O)(=O)N(C)C)ccc2Cl)cc1 ?
UBC9 SUMO inh: 4.4; PABP polyA inh: -19.7; ALR inh: -2.6; MLLE-PAM2 inh: -11.2; eIF4H inh: 0.1; Efflux pump inh: 0.0

What do the screens show for `COc1ccccc1-[n+]1c(C)cc(/C=C2\Sc3ccccc3N2C)cc1C`?
UBC9 SUMO inh: -10.7; PABP polyA inh: 9.5; ALR inh: 98.2*; MLLE-PAM2 inh: -164.4; eIF4H inh: 1.5; Efflux pump inh: 0.0

What do the screens show for `C=CCN1C(=O)/C(=C2/C(=O)N(CC(=O)O)c3ccccc32)S/C1=N/c1nccs1`?
UBC9 SUMO inh: -57.5; PABP polyA inh: 68.4*; eIF4H inh: 104.9*

What do the screens show for `O=C(C1CC1)N1CCN=C1SCc1ccccc1Cl`?
UBC9 SUMO inh: -0.4; PABP polyA inh: 6.0; ALR inh: 99.2*; MLLE-PAM2 inh: -8.1; eIF4H inh: -12.2; Efflux pump inh: -0.1

How did Cc1ccc(C2c3[nH]c4ccccc4c3C[C@H]3C(=O)N(c4ccccc4C(=O)N4CCC(C(=O)O)CC4)C(=O)N23)cc1 (stereo partly specified) do in these assays?
UBC9 SUMO inh: 16.0; PABP polyA inh: 8.0; ALR inh: 15.9; MLLE-PAM2 inh: -2.6; eIF4H inh: 13.8; Efflux pump inh: -0.2
